Reference: PubChem BioAssay AID504408 (Broad Institute, 2011)
Among all 300,000 compounds or so, about 5,200 (1.7%) were called active.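 Rule for the calls: active = mean replicate activation of at least 50% with a set share of replicates each reaching 50%; inconclusive = only one of those two conditions met; inactive = mean below 50% and too few replicates reaching it.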 The sample as a whole holds a higher share of actives than the screen did.

Experiment: HSF-1 activators, primary screen, NIH3T3-HGL cells, MG132 stress, luminescence, single point (AID 504408);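 note: 0% = median of the neutral control wells and 100% = twice that signal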
Conditions: NIH3T3-HGL HSF-1 luciferase reporter, MG132, 8 h; at 9 µM; active compounds read high; 100% = twice DMSO control signal

activation, inactive:
O=C(CCN1C(=O)c2ccccc2C1=O)Nc1cccc(F)c1 -4.05%, Cc1cc(Br)ccc1NC(=O)CN(C)C(=O)CN1C(=O)NC2(CCCC2)C1=O 6.32%, CCOc1ccc(NC(=O)CSc2nc3ccccc3c(=O)n2Cc2cccs2)cc1 -10.7%, COc1ccc(-c2csc3ncnc(N4CCN(S(=O)(=O)c5cccc(F)c5)CC4)c23)cc1 2.84%, CC(NC(=O)c1cc(-c2ccccc2)on1)c1ccccc1 (stereo unspecified) 25.2%, CCN(CC(=O)Nc1c(F)cccc1F)C(=O)c1ccc(S(=O)(=O)N2CCCCC2)cc1 -12.7%, Fc1ccc(CSc2nnc(-c3cc4c(s3)-c3ccccc3CC4)o2)cc1 21.9%, N#CCN(C(=O)COC(=O)C1CC2CCCC(C1)C2=O)c1ccccc1 (stereo unspecified) -11.4%, Cc1cc(NC(=O)C(C)N2C(=O)c3ccccc3S2(=O)=O)no1 (stereo unspecified) -3.5%, CCC1Nc2ncnc(N3CCN(c4ccccc4)CC3)c2N(Cc2ccc(Cl)cc2)C1=O (stereo unspecified) 22.3%, Cc1onc(-c2c(F)cccc2Cl)c1C(=O)N(C)CC(=O)Nc1cccc(F)c1 -3.94%, Cc1ccc(-c2c3c(=O)n(C)c(=O)n(C)c3cn2-c2ccccc2O)cc1 3.5%, CC(NC(=O)c1ccccc1SCC(=O)N1CCCC1)c1ccccc1 (stereo unspecified) -5.63%, CC1CCN(C(=O)c2cccc(S(=O)(=O)N3CCCc4ccccc43)c2)CC1 9.01%, O=C(CCCN=C1NS(=O)(=O)c2ccccc21)OCC(=O)c1ccc(F)c(F)c1 -1.2%, O=C(Nc1cc(S(=O)(=O)N2CCOCC2)ccc1OCC(F)(F)F)c1ccc(N2CCCC2=O)cc1 -1.99%, COc1ccc(N2CCN(C(=O)c3ccc4c(Cl)c5c(nc4c3)CCCC5)CC2)cc1 -1.04%, COc1cccc(NC(=O)CSc2nccn(-c3ccc4c(c3)OCCO4)c2=O)c1 8.35%, Nc1nc(Nc2ccccc2)nc(NCCO)c1[N+](=O)[O-] 12.4%, Nc1scc(-c2ccncc2)c1Cl 11.5%, O=C(CSc1ccc(-c2cccs2)nn1)Nc1ccccc1F -2.98%

activation, active:
O=C(/C=C/c1ccc(OCc2c(F)cccc2Cl)cc1)N1CCOCC1 67.7%, Cc1ccc(NC(=O)c2cc3ccccc3o2)cc1 51.6%, CSc1ccc(/C=N/NC(=O)c2cccc(Cl)c2)cc1 80.3%, Clc1ccc(-c2ncc3ccccn23)c(Cl)c1 69.3%, Cc1nn(-c2ccccc2)c(Cl)c1/C=N/NC(=O)c1nn(C)cc1[N+](=O)[O-] 125%
